Reference: the supplement of paper PMC12350171
Where a name gives a salt, the structure may show the parent alone.

Columns and labels:
Settings in all cases: 20 µM
[1] = test system: Salmonella enterica typhimurium; assay: growth AUC normalised to DMSO control (fraction of control); higher = less growth inhibition, active = hit call of the paper
How it was run: (§1)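 Pathogens passaged twice anaerobically were inoculated at a starting OD578 of 0.01 into pre-reduced mGAM plates with drug at 20 μM and 1% DMSO, sealed with breathable membranes. Haemophilus parainfluenzae medium was supplemented with hemin and NAD. OD578 was read hourly for 24 h, with three biological replicates. Growth-curve AUC was computed by the trapezoidal rule up to the exponential-to-stationary transition and normalised to DMSO controls on the same plate.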

Shigella flexneri = assay: as above
How it was run: as §1

Vibrio cholerae = assay: as above
How it was run: as §1

[2] = test system: Yersinia pseudotuberculosis; assay: as above
How it was run: as §1

P. vulgatus RND KO = assay: growth AUC normalised to DMSO control (median) (fraction of control); higher = less growth inhibition, active = hit call of the paper
How it was run: (§2)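 Each strain went through two overnight passages under anaerobic conditions before growth in mGAM in 96-well plates, starting at OD578 0.01, with each compound from the approved-drug library at 20 μM and 1% DMSO. Inside an anaerobic incubator, OD578 was recorded every hour for 24 h. Growth curves were cut off at entry into stationary phase, and the area under the curve was calculated by the trapezoidal rule and normalised to vehicle wells on the same plate. Reported values are medians of three biological replicates.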

P. vulgatus WT = assay: as above
How it was run: as §2

[3] = test system: S. enterica typhimurium WT; assay: as above
How it was run: as §2

[4] = test system: S. enterica typhimurium tolC KO; assay: as above
How it was run: as §2

Measured: growth AUC normalised to DMSO control
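For growth AUC normalised to DMSO control (median) in this document: active when median AUC fell below 0.1.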

C[C@]12CC[C@@H]3c4ccc(OS(=O)(=O)O)cc4CC[C@H]3[C@@H]1CCC2=O [Estropipate piperazine salt]
inactive: [1] 0.985 | Shigella flexneri 0.974 | Vibrio cholerae 0.991 | [2] 0.965 | P. vulgatus RND KO 0.987 | P. vulgatus WT 0.983 | [3] 0.997 | [4] 0.996

Nc1nc(=O)c2nc(CNc3ccc(C(=O)N[C@@H](CCC(=O)O)C(=O)O)cc3)cnc2[nH]1 [Folic acid]
inactive: [1] 0.991 | Shigella flexneri 0.99 | Vibrio cholerae 1 | [2] 0.994 | P. vulgatus RND KO 0.997 | P. vulgatus WT 1 | [3] 0.997 | [4] 1.01

CCCOc1ccccc1-c1nc2[nH]nnc2c(=O)[nH]1 [Zaprinast]
inactive: [1] 0.998 | Shigella flexneri 0.977 | Vibrio cholerae 0.985 | [2] 0.989 | P. vulgatus RND KO 1 | P. vulgatus WT 1.02 | [3] 1 | [4] 1

CNCC(O)c1ccc(O)c(O)c1 (stereo unspecified) [Racepinephrine hydrochloride]
inactive: [1] 1.03 | Shigella flexneri 1.02 | Vibrio cholerae 1.09 | [2] 1.04 | P. vulgatus RND KO 1.01 | P. vulgatus WT 1 | [3] 1.01 | [4] 1

CN(C)C/C=C(/c1ccc(Br)cc1)c1cccnc1 [Zimelidine dihydrochloride monohydrate]
inactive: [1] 0.996 | Shigella flexneri 0.999 | Vibrio cholerae 1 | [2] 1.03 | P. vulgatus RND KO 1.04 | P. vulgatus WT 1.04 | [3] 1.02 | [4] 0.983

CC(=O)OCC(CCn1cnc2cnc(N)nc21)COC(C)=O [Famciclovir]
inactive: [1] 1.02 | Shigella flexneri 1.01 | Vibrio cholerae 1.04 | [2] 1.01 | P. vulgatus RND KO 1.03 | P. vulgatus WT 1.03 | [3] 1 | [4] 0.976

COc1cc(C(=O)NCc2ccc(OCCN(C)C)cc2)cc(OC)c1OC [Trimethobenzamide hydrochloride]
inactive: [1] 1.02 | Shigella flexneri 1.01 | Vibrio cholerae 1.05 | [2] 1.02 | P. vulgatus RND KO 1.02 | P. vulgatus WT 1.05 | [3] 0.999 | [4] 1.01

N=C(N)NC(=N)NCCc1ccccc1 [Phenformin hydrochloride]
inactive: [1] 1.01 | Shigella flexneri 0.995 | Vibrio cholerae 1.01 | [2] 0.987 | P. vulgatus RND KO 1.01 | P. vulgatus WT 1.04 | [3] 0.994 | [4] 0.986

CSc1ccc2c(c1)N(CCC1CCCCN1C)c1ccccc1S2 (stereo unspecified) [Thioridazine hydrochloride]
inactive: [1] 0.978 | Shigella flexneri 1 | Vibrio cholerae 0.957 | [2] 0.975 | P. vulgatus RND KO 0.88 | P. vulgatus WT 0.796 | [3] 0.99 | [4] 0.957

C[N+](C)(CCOc1ccccc1)Cc1ccccc1.O=C([O-])c1cc2ccccc2cc1O [Bephenium hydroxynaphthoate]
inactive: [1] 1.05 | Shigella flexneri 1.04 | Vibrio cholerae 1.03 | [2] 1.03 | P. vulgatus RND KO 0.998 | P. vulgatus WT 0.991 | [3] 0.989 | [4] 0.977

CCOC(=O)C(C)(C)Oc1ccc(Cl)cc1 [Clofibrate]
inactive: [1] 1.03 | Shigella flexneri 1.01 | Vibrio cholerae 1.03 | [2] 1.02 | P. vulgatus RND KO 1.03 | P. vulgatus WT 1.04 | [3] 1 | [4] 0.991

Clc1ccc(C(Cn2ccnc2)OCc2csc3c(Cl)cccc23)c(Cl)c1 (stereo unspecified) [Sertaconazole nitrate]
inactive: [1] 1.02 | Shigella flexneri 1.06 | Vibrio cholerae 1.05 | [2] 0.913 | P. vulgatus RND KO 1 | P. vulgatus WT 1.01 | [3] 1.01 | [4] 0.935

Cc1cccc(Nc2ccncc2S(=O)(=O)NC(=O)NC(C)C)c1 [Torsemide]
inactive: [1] 1 | Shigella flexneri 1.04 | Vibrio cholerae 1.01 | [2] 1.01 | P. vulgatus RND KO 1.04 | P. vulgatus WT 1.05 | [3] 1.01 | [4] 1

CCCCCCCN(CC)CCCC(O)c1ccc(NS(C)(=O)=O)cc1 (stereo unspecified) [Ibutilide fumarate]
inactive: [1] 0.991 | Shigella flexneri 0.961 | Vibrio cholerae 0.964 | [2] 0.989 | P. vulgatus RND KO 1.01 | P. vulgatus WT 0.991 | [3] 0.996 | [4] 1.01

CN(C)C(=O)C(CCN1CCC(O)(c2ccc(Cl)cc2)CC1)(c1ccccc1)c1ccccc1 [Loperamide hydrochloride]
inactive: [1] 0.997 | Shigella flexneri 0.972 | Vibrio cholerae 0.981 | [2] 0.988 | P. vulgatus RND KO 1 | P. vulgatus WT 1.01 | [3] 1 | [4] 0.987

CCN1CCCC1CNC(=O)c1cc(S(=O)(=O)CC)c(N)cc1OC (stereo unspecified) [Amisulpride]
inactive: [1] 0.998 | Shigella flexneri 1 | Vibrio cholerae 1.01 | [2] 0.99 | P. vulgatus RND KO 1.02 | P. vulgatus WT 1.01 | [3] 1.01 | [4] 0.995

O=C(O)c1cc(=O)c2c(OCC(O)COc3cccc4oc(C(=O)O)cc(=O)c34)cccc2o1 [Cromolyn disodium salt]
inactive: [1] 0.98 | Shigella flexneri 0.995 | Vibrio cholerae 1 | [2] 1 | P. vulgatus RND KO 1.03 | P. vulgatus WT 1.03 | [3] 1.02 | [4] 0.996

COc1cc([S+](C)[O-])ccc1-c1nc2cccnc2[nH]1 (stereo unspecified) [Sulmazole]
inactive: [1] 1.02 | Shigella flexneri 1.03 | Vibrio cholerae 1.04 | [2] 1.02 | P. vulgatus RND KO 1.07 | P. vulgatus WT 1.08 | [3] 0.999 | [4] 0.987

C[N+]1(C)CCC(=C(c2ccccc2)c2ccccc2)CC1 [Diphemanil methylsulfate]
inactive: [1] 0.987 | Shigella flexneri 1.01 | Vibrio cholerae 1.02 | [2] 1.02 | P. vulgatus RND KO 1.03 | P. vulgatus WT 1.02 | [3] 0.991 | [4] 1

C(=C\c1ccccc1)/CN1CCN(C(c2ccccc2)c2ccccc2)CC1 [Cinnarizine]
inactive: [1] 0.986 | Shigella flexneri 0.925 | Vibrio cholerae 0.895 | [2] 0.976 | P. vulgatus RND KO 1.01 | P. vulgatus WT 1 | [3] 0.997 | [4] 0.965

CS(=O)(=O)OCCCCOS(C)(=O)=O [Busulfan]
inactive: [1] 1.01 | Shigella flexneri 1.04 | Vibrio cholerae 1.07 | [2] 1.03 | P. vulgatus RND KO 1.02 | P. vulgatus WT 0.994 | [3] 1.01 | [4] 1.01

COC(=O)Nc1nc2ccc(SC(C)C)cc2[nH]1 [Methiazole]
inactive: [1] 1.01 | Shigella flexneri 1 | Vibrio cholerae 0.999 | [2] 1.01 | P. vulgatus RND KO 0.992 | P. vulgatus WT 1.04 | [3] 0.997 | [4] 0.994

CC(C)COCC(CN(Cc1ccccc1)c1ccccc1)N1CCCC1 (stereo unspecified) [Bepridil hydrochloride]
inactive: [1] 1 | Shigella flexneri 0.965 | Vibrio cholerae 0.875 | [2] 1.02 | P. vulgatus RND KO 0.996 | P. vulgatus WT 0.982 | [3] 0.986 | [4] 0.906

CC1(C)O[C@@H]2C[C@H]3[C@@H]4C[C@H](F)C5=CC(=O)CC[C@]5(C)[C@H]4[C@@H](O)C[C@]3(C)[C@]2(C(=O)CO)O1 [Flurandrenolide]
inactive: [1] 1 | Shigella flexneri 1.01 | Vibrio cholerae 1.03 | [2] 0.996 | P. vulgatus RND KO 1.06 | P. vulgatus WT 1.07 | [3] 0.996 | [4] 0.986

CC(C)(C)NC(=O)[C@@H]1C[C@@H]2CCCC[C@@H]2CN1C[C@@H](O)[C@H](Cc1ccccc1)NC(=O)[C@H](CC(N)=O)NC(=O)c1ccc2ccccc2n1 [Saquinavir mesylate]
inactive: [1] 1.01 | Shigella flexneri 1.02 | Vibrio cholerae 1.04 | [2] 1.03 | P. vulgatus RND KO 0.859 | P. vulgatus WT 0.89 | [3] 1.02 | [4] 1

COc1ccccc1OCC(O)CN1CCN(CC(=O)Nc2c(C)cccc2C)CC1 (stereo unspecified) [Ranolazine]
inactive: [1] 1 | Shigella flexneri 1 | Vibrio cholerae 1.01 | [2] 1.01 | P. vulgatus RND KO 0.994 | P. vulgatus WT 1 | [3] 0.998 | [4] 0.998

COc1cc2nc(N3CCN(C(=O)c4ccco4)CC3)nc(N)c2cc1OC [Prazosin hydrochloride]
inactive: [1] 0.993 | Shigella flexneri 0.984 | Vibrio cholerae 1 | [2] 1.01 | P. vulgatus RND KO 1 | P. vulgatus WT 1 | [3] 0.993 | [4] 0.97
